The text below walks through data of PubChem BioAssay AID504332 (National Center for Advancing Translational Sciences (NCATS), 2011).

About 31,000 (8.9%) of roughly 350,000 compounds were called active. Roughly 15% stayed inconclusive and do not appear here. Only a selection was taken, and actives are over-represented in it overall. Values without a mark were called inactive. Calls come from the whole dose curve; as a rule, active = well fitted inhibition curve with a large enough effect; inconclusive = small, poorly fitted or top-dose-only effect; inactive = no such curve, though single readings can be large or run the other way.
% is set by controls: 0 for no effect and ±100 for the full control effect; potency is the fitted concentration of half-maximal effect.

Histone-lysine N-methyltransferase EHMT2 (Homo sapiens), sequence (Q96KQ7 913-1193 limits assumed): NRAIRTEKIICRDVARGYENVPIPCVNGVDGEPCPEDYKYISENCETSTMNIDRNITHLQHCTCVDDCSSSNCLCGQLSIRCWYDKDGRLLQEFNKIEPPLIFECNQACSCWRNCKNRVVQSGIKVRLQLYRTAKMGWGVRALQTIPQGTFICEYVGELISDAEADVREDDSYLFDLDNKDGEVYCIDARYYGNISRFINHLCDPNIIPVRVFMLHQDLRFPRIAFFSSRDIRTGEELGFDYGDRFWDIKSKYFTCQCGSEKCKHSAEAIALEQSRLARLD

For this assay, the target named is Histone-lysine N-methyltransferase EHMT2 (Homo sapiens) (UniProt Q96KQ7). The assay is described as follows: qHTS Assay for Inhibitors of Histone Lysine Methyltransferase G9a. Note: nearly all actives have a fitted effect of over 75% in size. As to conditions: G9a H3K9 monomethylation, AlphaScreen, 2 h; series mostly up to 59 µM; activity, negative = inhibition: at the top concentration. A digest of the protocol:
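AlphaScreen detection with an anti-monomethyl H3K9 antibody quantified product after a 2 h room-temperature reaction containing 500 nM biotinylated H3K9 peptide, 20 µM SAM and 20 nM enzyme, which had been preincubated 15 min with compound.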
In general terms: In qHTS, concentration-response curves come from the screen itself.
In the case of `Cc1ccccc1OCCSc1nc2ccc(NC(=O)c3ccco3)cc2s1`, the “activity, negative = inhibition” value was -0.195%.
The same measure, in the same setting: the figure for `CCN(CC(=O)Nc1ccc(NC(C)=O)cc1)C(=O)CSC(=S)N1CCCC1` is -6.65% [at 12.7 µM]; for `Cc1ccc(S(=O)(=O)CCC(=O)OCC(=O)N(C)C2CCS(=O)(=O)C2)cc1` (stereo not drawn) it is 0.624% [at 102 µM].
Take `CCC1CCCCN1S(=O)(=O)c1ccc(NC(=O)c2cc(=O)c3ccccc3o2)cc1` (stereo not drawn): the “activity, negative = inhibition” value is 5.64%.
The same measure, in the same setting: with `CCOc1cc(C(=O)NCCc2csc3nc(-c4ccc(C)cc4)nn23)cc(OCC)c1OCC` the figure was -2.16%.
Take `CCN1CCN(CCNC(=O)c2ccc(/C=C3/Sc4ccccc4N(Cc4cccc(C)c4)C3=O)cc2)CC1`: the Potency is 44.7 µM (active).
With `O=C(N1CCOCC1)N1CCOCC1`, the “activity, negative = inhibition” value is 9.64%.
The same measure, in the same setting: the figure for `CCOc1ccc(OCC)c(NC(=O)c2c(C)nn(-c3ccccc3)c2-n2cccc2)c1` is -4.07%.
Take `Cc1nn2c(=O)cc(COC(=O)CNC(=O)c3ccc(F)cc3)nc2s1`: the “activity, negative = inhibition” value was 1.25%.
Still for that read-out and setting: the figure for `CC1=C(C(=O)N2CCN(c3cccc(C(F)(F)F)c3)CC2)C2(CCCCC2)OC1=O` is -38.2%.
`O=C(c1cccc(Br)c1)N1CCN(Cc2cc(=O)n3nc(-c4ccccc4)sc3n2)CC1`: the “activity, negative = inhibition” value was -15.5%.
Same read-out and setting: with `CC(Nc1nc(C(F)(F)F)nc2ccccc12)c1cccs1` (stereo not drawn) the figure was 94.6% [at 102 µM].
As for `Cc1cccc(C(=O)NCCCN2CCCC2=O)c1`, the “activity, negative = inhibition” value was 16.7% [at 102 µM].
Same read-out and setting: with `CCc1nnc(SCc2nc(-c3cccc(C)c3)oc2C)c2cc3sc(C)cc3n12` the figure was -2.67%.
Consider `O=C(c1ccc(Cl)nc1)N1CCN(S(=O)(=O)c2ccc3c(c2)OCCO3)CC1`, for which the “activity, negative = inhibition” value is -21.6% [at 12.7 µM].
With `CCS(=O)(=O)c1cc([N+](=O)[O-])c(Sc2ccccc2N)s1`, the Potency was 1.12 µM (active).
Turning to `O=C(Cn1c(=S)nc2ccccn21)N1CCc2ccccc2C1`, the Potency was 12.6 µM (active).
Turning to `CCc1ccccc1N1C(=O)CN(S(=O)(=O)CC)CC1(C)C(=O)NC1CCCCC1` (stereo not drawn), the “activity, negative = inhibition” value was -17.2%.
Regarding `CC(C)CC(=O)N1CCN(Cc2cccc(Cl)c2)CC1`, the Potency is 22.4 µM (active).
Regarding `COc1ccc(C(=O)Nc2ccccc2C(=O)N/N=C/c2ccccc2OC)cc1`, the “activity, negative = inhibition” value was 14.1% [at 0.501 µM].
As to `CSCC[C@H](NC(=O)N1CCn2c1nc1ccccc12)C(=O)NCc1ccc2c(c1)OCO2`, the “activity, negative = inhibition” value is -13.1% [at 102 µM].
Same read-out and setting: with `Cc1cc(C)cc(NC(=O)N2CCCCCCC2)c1` the figure was 6.79% [at 102 µM]; with `COCCCNc1nc2c(-c3cccc(C)c3)nnn2c2ccc(Cl)cc12`, 3.35% [at 0.501 µM]; with `Cc1ccc(-n2cnc3cc(C(=O)NCCC4=CCCCC4)ccc32)cc1Cl`, -3.44%.
The same measure, in the same setting: the figure for `O=C(CN1CCOCC1)Nc1ccccc1` is 41.4% [at 12.7 µM].
For the compound `CCc1ccc(S(=O)(=O)Nc2cc3c(C(=O)OCc4ccccc4)c(C)oc3c3ccccc23)cc1`, the “activity, negative = inhibition” value is -32.7%.
`O=C1N/C(=N\N=C\c2ccco2)SC1Cc1ccc(F)cc1` (stereo not drawn): the “activity, negative = inhibition” value was 14.4% [at 102 µM].
Turning to `O=C(CSCC(=O)Nc1cccc([N+](=O)[O-])c1)Nc1ccccc1`, the “activity, negative = inhibition” value is -22.9%.
On the same count and under the same terms, the figure for `CCOC(=O)C1=C(c2ccccc2)NC(=S)NC1c1ccc(Cl)cc1` (stereo not drawn) is -11.4% [at 12.7 µM]; for `C[C@H](NC(=O)c1[nH]cnc1C(=O)Nc1nccs1)c1ccccc1` it is 8.27% [at 0.501 µM].
With `O=[N+]([O-])c1ccc(N2CCN(c3ccc(O)cc3)CC2)c(Cl)c1`, the Potency was 3.16 µM (active).
`CC(C)Nc1nnc(SC(C)C(=O)N(C)C2CCCCC2)s1` (stereo not drawn): the activity, negative = inhibition was 7.92% [at 0.501 µM].
Still for that read-out and setting: the figure for `COc1ccc(C2(C)ON(c3ccccc3C(F)(F)F)C2=O)cc1` (stereo not drawn) is 1.68% [at 2.33 µM]; for `CCOc1ccccc1NC(=S)NC(=O)CCc1ccccc1` it is -3.32% [at 102 µM]; for `CCOC(=O)Cc1csc(NC(=O)Nc2ccccc2)n1` it is 6.91%.
On the same count and under the same terms, with `CCc1ccc(NC(=O)CN2C(=O)C(c3ccccc3)=NC23CCCCCC3)cc1` the figure was 9.48%.
Consider `CN(C(=O)c1ccno1)c1nnc(-c2cccnc2)s1`, for which the “activity, negative = inhibition” value is 19.5%.
`O=C1c2ccccc2C(=O)N1CCC(O)C[N+](=O)[O-]` (stereo not drawn): the Potency was 31.6 µM (active).
`O=C(Cn1c(-c2cccs2)cc2ccccc21)NCCc1ccc(Cl)cc1`: the “activity, negative = inhibition” value was 8.69%.
`O=C(CSc1nc2[nH]c(=O)[nH]c(=O)c2s1)Nc1cccc(F)c1`: the activity, negative = inhibition is 24.5% [at 12.7 µM].
Still for that read-out and setting: the figure for `COc1ccc(NC(=O)COCc2cc(-c3ccco3)on2)cc1` is -6.26%; for `CCc1ccc(NC(=O)c2cc(S(=O)(=O)N3CCCC(C)C3)cn2C)cc1` (stereo not drawn) it is -3.12%.
Consider `Cn1nccc1C(=O)NC1CCCc2c1cnn2-c1ccc(F)cc1F` (stereo not drawn), for which the Potency was 79.4 µM (active).
As for `Cc1ccc(N(CC(=O)NCC(C)c2ccccc2)S(=O)(=O)N(C)C)cc1` (stereo not drawn), the “activity, negative = inhibition” value is 20%.
Turning to `O=C(NC(=S)Nc1ccc(Cl)c(C(=O)O)c1)c1cncc(Br)c1`, the Potency is 44.7 µM (active).
As to `CCOc1ccc(C(=O)Nc2cc(Cl)ccc2-n2cncn2)cc1OC`, the Potency was 15.8 µM (active).
On to `O=S(=O)(NC1CCN(S(=O)(=O)c2ccc3c(c2)OCCO3)CC1)c1c(F)cccc1F`, for which the activity, negative = inhibition is 3.66% [at 12.7 µM].
With `COC1=C(N2CCOCC2)C(=O)c2ccccc2C1=O`, the Potency is 3.55 µM (active).
